Screening data from PubChem.
A selection: hits, their analogues and other compounds. The true share with any hit is near 3.7%.
miR-21 reporter: qHTS Assay for Modulators of miRNAs and/orActivators of miR-21; HeLa miR-21 FLuc reporter, luciferase, 48 h; Potency, µM (doses to about 38.3 µM), without a hit: at the top dose activity change, positive = activation, actives largely listed as activators; 340,000 tested, under 10 active; AID 2288, 2010;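 note: % of control where 0% means no effect; miR-21 action dims this reporter so a rising signal means less miR-21 action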
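HeLa miR-21-FLuc reporter line, endogenous miR-21; 2000 cells/well in DMEM/10% FBS; compound titration up to ~40uM final, 48 h, 37 degree Celsius; luciferase detection reagent, 15 min lysis, CCD luminescence.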
Nrf2 ARE act: qHTS of Nrf2 Activators; AREc32 ARE-luciferase reporter (MCF7-derived line), luminescence, 24 h; Potency, µM (top dose mostly 46.1 µM), for inactives: top-dose activation, actives largely listed as activators; hit rate 0.31% among 410,000; note: potency is the fitted concentration of half-maximal effect; % of control where 0% means no effect; nearly all actives have a fitted effect of over 65% in size
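Nrf2 activation is followed as ARE-luciferase induction in the AREc32 line after one day of compound treatment; luminescence is read with Steady-Glo.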
Nrf2 inh: Nrf2 qHTS screen for inhibitors | A549 ARE-Fluc reporter, luciferase luminescence, 18-24 h | Potency, µM (titrated, usually from 46 µM), for inactives: at the top dose activity change, negative = inhibition, hits mostly inhibitors | hit rate 2.1% among 360,000 | AID 504444, 2011; note: potency is the fitted concentration of half-maximal effect; % is set by controls: 0 for no effect and ±100 for the full control effect; nearly all actives have a fitted effect of over 60% in size
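A549 ARE_Fluc cells (5000/well, 5% FBS OPTI-MEM) pre-incubated 2 h, then treated with compounds 18-24 h at 37C/5% CO2 in concentration-response. CellTiter-Fluor viability read first; BugLite luciferase luminescence after 15 min at room temperature gives Nrf2 activity.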
A549 tox-1: Nrf2 qHTS screen for inhibitors: counterscreen for cytotoxicity; A549 ARE-Fluc cells, CellTiter-Fluor viability, 18-24 h; Potency, µM (series often up to 46 µM), without a hit: at the highest dose activity change, negative = cytotoxicity, hits mostly inhibitors; hit rate 0.16% among 390,000; AID 504648, 2011; note: potency is the fitted concentration of half-maximal effect; % is set by controls: 0 for no effect and ±100 for the full control effect
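A549 ARE-Fluc cells in 5% FBS OPTI-MEM, 5000 cells/well, rested 2 h then exposed to compounds in concentration-response for 18-24 h at 37 °C. Viability by CellTiter-Fluor fluorescence (Ex 405/Em 525) after 30 min; luciferase luminescence (BugLite, 15 min, RT) read afterwards.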
IL2 activator: qHTS of IL-2 Activators; IL-2 activation reporter assay, cell-based qHTS; stimulated with anti-CD3/CD4/CD28 beads; in transgenic mouse T cells; activation, % (series mostly up to about 46 µM); hit rate 0.065% among 360,000; AID 652025, 2013; in the data active = activation above about 50%; inconclusive = mostly about 30% to 49%; note: 0% is about no effect
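EGFP and DsRed fluorescence is measured by plate cytometry in unstimulated transgenic mouse T cells exposed to compound for 60 minutes, then stimulated 18 hours at 37 degrees C with anti-CD3/anti-CD4 beads plus anti-CD28.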
ClpP mod: qHTS Assay for Activators of ClpP; AID 651965, 2013; Potency, µM (titrated, usually from 57.5 µM), without a hit: at the highest dose activity change, negative = active; ATP-dependent Clp protease proteolytic subunit (Bacillus subtilis (strain 168)), P80244; hit rate 1.9% among 340,000; purified B. subtilis ClpP, FRET peptide cleavage, 20 min; active = well fitted falling curve with a large enough effect; inconclusive = small, poorly fitted or top-dose-only effect; inactive = no such curve, though single readings can be large or run the other way; note: potency is the fitted concentration of half-maximal effect; the source files actives as falling curves though it sought activators and does not explain the sign; nearly all actives have a fitted effect of over 65% in size
Target sequence (P80244 whole entry, looked up): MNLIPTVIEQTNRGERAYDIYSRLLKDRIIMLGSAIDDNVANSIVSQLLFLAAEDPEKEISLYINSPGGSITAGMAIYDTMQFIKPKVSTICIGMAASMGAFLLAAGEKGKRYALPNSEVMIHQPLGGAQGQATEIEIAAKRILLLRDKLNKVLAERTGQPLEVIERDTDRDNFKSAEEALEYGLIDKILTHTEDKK
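FRET quenching reversal measured ClpP activation: 10 microg/mL B. subtilis ClpP at pH 8 with the FRET-FV decapeptide, read at 430 nm after 320 nm excitation. The 20-min minus 0-min signal was scaled between DMSO/no-enzyme wells and ADEP (5.8 microM final).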
FLuc counter 3: Nrf2 qHTS screen for inhibitors: Purified Fluc Biochemical Counterscreen for Hit Validation | Potency, µM (titrated, usually from 57.5 µM), without a hit: at the highest dose activity change, negative = inhibition, usual class: inhibitors | purified firefly luciferase, luminescence inhibition | hit rate 4% among 1,400 | shares compounds with Nrf2 inh | AID 720522, 2013; note: potency is the fitted concentration of half-maximal effect; % is set by controls: 0 for no effect and ±100 for the full control effect; nearly all actives have a fitted effect of over 65% in size
Target sequence (P08659 whole entry, looked up): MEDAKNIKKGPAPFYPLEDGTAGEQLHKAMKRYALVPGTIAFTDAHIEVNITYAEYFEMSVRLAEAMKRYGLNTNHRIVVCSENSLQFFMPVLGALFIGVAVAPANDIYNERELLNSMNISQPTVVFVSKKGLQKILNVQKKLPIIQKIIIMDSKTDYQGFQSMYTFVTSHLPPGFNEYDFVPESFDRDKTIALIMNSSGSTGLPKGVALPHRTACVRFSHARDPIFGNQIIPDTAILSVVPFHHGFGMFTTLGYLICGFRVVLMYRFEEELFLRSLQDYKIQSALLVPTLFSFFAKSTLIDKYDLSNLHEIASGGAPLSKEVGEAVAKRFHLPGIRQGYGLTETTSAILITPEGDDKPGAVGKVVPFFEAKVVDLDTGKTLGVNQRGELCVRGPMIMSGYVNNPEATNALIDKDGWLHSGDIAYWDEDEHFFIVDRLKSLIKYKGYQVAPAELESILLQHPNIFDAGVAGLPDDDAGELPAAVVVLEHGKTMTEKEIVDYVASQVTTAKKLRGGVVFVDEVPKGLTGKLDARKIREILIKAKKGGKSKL
A549 tox-2: Nrf2 qHTS screen for inhibitors: A549 ARE-Fluc Cytotoxicity Counterscreen for Hit Validation; Potency, µM (doses to about 46.1 µM), for the others: at the highest dose activity change, negative = cytotoxicity, actives largely listed as inhibitors; hit rate 2% among 1,400; AID 720523, 2013; shares compounds with Nrf2 inh; A549 ARE-Fluc cells, cytotoxicity counterscreen;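 note: potency is the fitted concentration of half-maximal effect; cells exposed to compounds for 18 to 24 hours; % is set by controls: 0 for no effect and ±100 for the full control effect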
Nrf2 ARE inh: Nrf2 qHTS screen for inhibitors: Nrf2 A549 ARE-Fluc Confirmation Assay for Hit Validation; shares compounds with Nrf2 inh; AID 720524, 2013; hit rate 74% among 1,400; A549 ARE-firefly luciferase reporter, luminescence; Potency, µM (titrated, usually from 46.1 µM), without a hit: at the top dose activity change, negative = inhibition, most hits filed as inhibitors; note: potency is the fitted concentration of half-maximal effect; % is set by controls: 0 for no effect and ±100 for the full control effect; nearly all actives have a fitted effect of over 65% in size
ClpP validation: qHTS Assay for Activators of ClpP: Hit Validation of Inhibitors. shares compounds with ClpP mod. purified B. subtilis ClpP, FRET-FV substrate cleavage, 20 min. Potency, µM (series often up to 57.5 µM), for inactives: at the highest dose activity change, negative = inhibition, actives largely listed as inhibitors. hit rate 40% among 470. AID 743245, 2014; note: potency is the fitted concentration of half-maximal effect; % is set by controls: 0 for no effect and ±100 for the full control effect; nearly all actives have a fitted effect of over 70% in size
* marks the source's active call; other numbers are inactive results; [ ] = dose if it differs, or a comment. Unless noted, calls come from the whole dose curve; as a rule, active = well fitted curve in the direction sought with a large enough effect; inconclusive = small, poorly fitted or top-dose-only effect, or another doubt; inactive = no such curve, though single readings can be large; an effect the other way counts as inactive or inconclusive.

COc1cc2c(=O)c(C(=O)c3ccc(F)cc3)cn(Cc3cccc(F)c3)c2cc1OC was read as miR-21 reporter 1%, Nrf2 ARE act -1%, Nrf2 inh inconclusive, A549 tox-1 -17% and ClpP mod 1%.
Screening CC1=Nc2cc(C(=O)NCCc3ccc(Cl)cc3)ccc2Sc2ccc(C)cc21 returned miR-21 reporter 21%, Nrf2 ARE act -1%, Nrf2 inh 5.2µM*, A549 tox-1 inconclusive, ClpP mod -2%, FLuc counter 3 -9%, A549 tox-2 -26% and Nrf2 ARE inh 21µM*.
Screening CCC(C)C(=O)Nc1ccc(S(=O)(=O)N2CCCC2)cc1 (stereo unspecified) returned miR-21 reporter 3%, Nrf2 ARE act -1%, Nrf2 inh -6%, A549 tox-1 0%, IL2 activator 0 and ClpP mod 0%.
O=C(NCc1ccccc1)c1cc(=O)c2ccccc2o1 was read as miR-21 reporter 0%, Nrf2 ARE act 0%, Nrf2 inh inconclusive, A549 tox-1 0%, IL2 activator -2 and ClpP mod -1%.
NS(=O)(=O)c1ccc(CCNC(=O)c2cc(-c3ccc(Br)cc3)nc3ccccc23)cc1 was read as miR-21 reporter 10%, Nrf2 ARE act -2%, Nrf2 inh inconclusive, A549 tox-1 -6%, IL2 activator -3 and ClpP mod 12%.
Screening CCOc1ccc(OCc2ccc(C(=O)NN=Cc3ccc[nH]3)cc2)cc1 returned Nrf2 ARE act 3%, Nrf2 inh 1.8µM*, A549 tox-1 inconclusive, IL2 activator 1, ClpP mod 1%, FLuc counter 3 -10%, A549 tox-2 inconclusive and Nrf2 ARE inh 1.8µM*.
For COc1ccc(NC(=O)CN(C)C(=O)c2cccc(S(=O)(=O)N3CCN(c4ccc(F)cc4)CC3)c2)cc1 the results were Nrf2 ARE act 0%, Nrf2 inh 5.8µM*, A549 tox-1 inconclusive, IL2 activator -1, ClpP mod 0%, FLuc counter 3 3%, A549 tox-2 -10% and Nrf2 ARE inh 18µM*.
`CCOc1ccc(-n2c(-c3ccc(Cl)cc3)c[n+]3c2SCC3)cc1` gave miR-21 reporter inconclusive, Nrf2 ARE act 0%, Nrf2 inh -14%, A549 tox-1 3% and IL2 activator -3.
For S=C(NN=Cc1ccccn1)N(Cc1ccccn1)Cc1ccccn1 the results were Nrf2 ARE act 9%, Nrf2 inh inconclusive, A549 tox-1 -25%, IL2 activator 0, ClpP mod 22µM*, FLuc counter 3 inconclusive, A549 tox-2 inconclusive and Nrf2 ARE inh 2.3µM*.
`C[n+]1c2n(c3ccccc31)N=C(c1ccccc1)CS2` gave miR-21 reporter inconclusive, Nrf2 ARE act 8.9µM*, Nrf2 inh 3.7µM*, A549 tox-1 inconclusive, IL2 activator -3, ClpP mod -15%, FLuc counter 3 0% and A549 tox-2 -9%.
`Cc1ccc(/C=C2/SC(=S)N(CCCC(=O)Nc3ccc(O)cc3)C2=O)cc1` gave miR-21 reporter inconclusive, Nrf2 ARE act 3%, Nrf2 inh 9.2µM*, A549 tox-1 inconclusive, IL2 activator 0, FLuc counter 3 inconclusive, A549 tox-2 inconclusive and Nrf2 ARE inh 13µM*.
CCCOc1ccc(Cn2c(=O)oc3ccc(C)cc32)cc1OC was read as miR-21 reporter -9%, Nrf2 ARE act -1%, Nrf2 inh inconclusive, A549 tox-1 0%, IL2 activator -2, ClpP mod 240% and ClpP validation -1%.
Screening CCOC(=O)c1c(NC(=O)c2cc(=O)c3cc(Cl)ccc3o2)sc(C)c1C returned miR-21 reporter 2%, Nrf2 ARE act -1%, Nrf2 inh 4%, A549 tox-1 -2% and ClpP mod 0%.
O=C(c1ccccc1)N1CCC(c2nc3ccccc3o2)CC1 was read as miR-21 reporter 13%, Nrf2 ARE act 0%, Nrf2 inh -14%, A549 tox-1 0% and ClpP mod 1%.
COc1ccc(Cn2ncc3c4sc(C)cc4n(C)c3c2=O)cc1 was read as Nrf2 inh 2% and A549 tox-1 -4%.
`O=C(CCCN1C(=O)/C(=C/c2ccccc2Cl)SC1=S)NNC(=O)c1ccc(Cl)cc1` gave miR-21 reporter 25%, Nrf2 ARE act -1%, Nrf2 inh 8.2µM*, A549 tox-1 0%, IL2 activator -1, ClpP mod 2%, FLuc counter 3 -5%, A549 tox-2 -22% and Nrf2 ARE inh 7.3µM*.
Screening CCCCCC(=O)NNC(=S)NC(=O)c1cccc([N+](=O)[O-])c1 returned miR-21 reporter -4%, Nrf2 ARE act 0%, Nrf2 inh 4%, A549 tox-1 -3%, IL2 activator 0 and ClpP mod 0%.
